# Screens (PubChem BioAssay)
# GPR7 antag: GPR7 receptor antagonists, primary screen, cell-based, fluorescence, single concentration | 290,000 tested, 1.1% active | inhibition, % at 4.4 µM | AID 1861, 2009 | Neuropeptides B/W receptor type 1 (Homo sapiens), P48145 | GPR7-expressing cells, fluorescence antagonist assay; in the data active = inhibition above about 16%, passing the limit was not always enough;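 note: cells stimulated with the agonist NPW; 0% = agonist with vehicle and 100% = vehicle without agonist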
# Target sequence (P48145 whole entry, looked up): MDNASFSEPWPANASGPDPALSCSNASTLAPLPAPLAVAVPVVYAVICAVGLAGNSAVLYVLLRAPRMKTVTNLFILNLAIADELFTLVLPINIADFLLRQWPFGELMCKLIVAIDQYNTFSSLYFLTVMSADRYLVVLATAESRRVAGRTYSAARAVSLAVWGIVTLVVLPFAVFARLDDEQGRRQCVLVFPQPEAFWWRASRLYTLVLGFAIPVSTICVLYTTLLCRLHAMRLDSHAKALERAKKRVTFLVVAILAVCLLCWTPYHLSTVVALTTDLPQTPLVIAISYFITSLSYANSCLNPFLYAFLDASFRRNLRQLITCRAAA
# CHT inh: inhibitors of human choline transporter CHT. High affinity choline transporter 1 (Homo sapiens), Q9GZV3. CHT-expressing cells, membrane potential dye, choline response; hits give low values. B-score at 10 µM. 310,000 tested, 0.86% active. AID 488975, 2010;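 active = B-score over 3 SD under the library average, and starting fluorescence ratio not unusually high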;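 note: choline stimulus applied at its EC90 after an EC20 pre-addition; B-score computed on integrated fluorescence ratio after choline addition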
# Kir21 inh: inhibitors of mouse Kir2.1 inward-rectifier potassium channel; AID 1672, 2009; HEK293-Kir2.1, FluxOR thallium flux fluorescence; hits give low values; 310,000 tested, 0.85% active; B-score at 10 µM; Inward rectifier potassium channel 2 (Mus musculus), P35561;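 active = fluorescence ratio B-score at or below minus 3 SD of library scores, with starting-brightness B-score within 2 SD, cut at about -4.2 in these data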;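 note: channel flux triggered by added potassium and thallium sulfate stimulus; B-score of peak minus minimum fluorescence over baseline after thallium stimulus; more negative B-score means stronger Kir2.1 block with less thallium influx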
# ANO1 activ: TMEM16A chloride channel activators or potentiators, primary screen, cell-based, HTS; HEK293 TMEM16A/YFP-H148Q/I152L, iodide quench fluorescence; hits give low values; B-score at 10 µM; 340,000 tested, 0.3% active; AID 623877, 2012;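 active = fluorescence-ratio B-score plate-corrected deviation score at least 3 library SD below zero, with starting fluorescence score within 5 deviations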;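 note: channel opened by trigger with iodide after compound preincubation; score built on the fluorescence ratio of max minus min over baseline; more negative score means more quench and so TMEM16A activation or potentiation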
# CHT PAM: CHT positive allosteric modulators, primary screen, cell-based, membrane potential dye, choline EC20; High affinity choline transporter 1 (Homo sapiens), Q9GZV3; B-score at 10 µM; AID 488977, 2010; CHT-expressing cells; hits give high values; LV-AA mutant CHT in HEK293 cells; 310,000 tested, 0.49% active;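 active = initial fluorescence not abnormally high and integrated response B-score, plate-corrected, over 3 SD above library mean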
# TMEM16A inh: TMEM16A chloride channel inhibitors, primary screen, cell-based, HTS; Anoctamin-1 (Mus musculus), Q8BHY3; HEK293 TMEM16A/YFP iodide influx fluorescence, ionomycin; normalized B-score (activity score, 25-100; higher = stronger inhibition) at 10 µM; 310,000 tested, 1.2% active; AID 588511, 2011;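 active = ratio plate-corrected score three or more library SD toward inhibition, starting fluorescence score within five deviations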;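 note: score derived from kinetic fluorescence span divided by baseline fluorescence per well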
# CHT activ conf: CHT activators, confirmation, cell-based, membrane potential dye, duplicate. shares compounds with CHT PAM. CHT-expressing cells, membrane potential dye fluorescence (FDSS); % of choline EC20–EC90 response window; HEK293 expressing CHT LV-AA mutant; choline added at its EC20. activation, % at 10 µM. 2,500 tested, 91% active;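 active = primary screen active, with duplicate mean activation above negative control mean plus 3 SD, cut at about 11% in these data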
# HEK293 MP dye: membrane potential response in parental HEK293 cells, counter-screen for CHT activator project, cell-based, membrane potential dye; shares compounds with CHT PAM; membrane potential dye fluorescence (FDSS); measured after EC20 choline addition; ratio readout change at 10 µM, hits read low; 2,500 tested, 62% active; AID 623908, 2012;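 active = duplicate-averaged ratio beyond 3 SD from buffer wells, up or down, though filed actives are nearly all decreases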
# * = called active by the depositor; i = inactive; · = no result shown. Rows were chosen to be rich in hits. Some 3.7% of all compounds tested hit in one or more screens of this group.
SMILES,GPR7 antag,CHT inh,Kir21 inh,ANO1 activ,CHT PAM,TMEM16A inh,CHT activ conf,HEK293 MP dye
O=[N+]([O-])c1ccc(N2CCCC2)c2ncccc12,-4,i,-0.57,i,i,i,·,·
O=C(CF)NC(NC(=S)Nc1ccccc1O)C(Cl)(Cl)Cl (configuration not stated),-2,i,-2.1,i,i,i,·,·
CN1CCN(c2c(F)cc([N+](=O)[O-])c(N)c2Br)CC1,-2,i,-0.03,i,6.6*,i,46*,-49*
CC1CCCCN1Cc1ccc(Cl)nc1 (configuration not stated),-10,i,-5.3,i,i,i,·,·
CC1CN(c2ccc([N+](=O)[O-])c3cccnc23)CC(C)N1 (configuration not stated),-2,i,-2.3,i,i,i,48*,-84*
CC1=CC(=O)OC2CC3OC4C[C@@H](C)C5OC6CC7O[C@]8(C)C/C=C\C9OC%10CC%11OC(CC(C)C%12OCCO%12)CC(O)[C@]%11(C)OC%10CC9OC8C[C@]7(C)O[C@]6(C)CCC5OC4C[C@]3(C)OC12 (some centres not stated),·,·,·,i,·,·,·,·
Cc1cc(N2CCNCC2)nc2ccccc12,-18,i,1.3,i,7.5*,i,60*,-65*
CC[n+]1c(SC)ccc2cc(OC)ccc21,-7,i,-0.58,i,i,i,64*,-59*
O=C1CC2OCC=C3CN4CCC56c7cc([N+](=O)[O-])ccc7N1C5C2C3CC46 (configuration not stated),6,i,-0.01,i,i,i,51*,-50*
CCOC(=O)c1ccc2c(c1)n(Cc1ccccc1)c(C)[n+]2CC,-10,i,1.5,i,8.1*,i,47*,-51*
Cc1ccc(-c2cc(-c3ccc(C)cc3)[n+](-c3ccc(C(=O)O)cc3)c(-c3ccc(C)cc3)c2)cc1,·,i,2.1,i,i,i,·,·
Cc1nonc1OCCNCCNc1ccc([N+](=O)[O-])c2cccnc12,6,i,1.1,i,i,i,30*,-63*
COc1ccc(-c2nc3ccccc3c(=O)n2-c2ccc(OC)cc2)cc1,-2,i,0.28,i,i,i,·,·
Cc1ccc2c(c1)C1CN(C)CCC1N2C(=O)c1cn(-c2ccccc2)nc1-c1ccccc1 (configuration not stated),10,i,-0.7,i,i,i,·,·
CCC1CN2CCc3cc(OC)c(OC)cc3C2CC1CC1NCCc2c1[nH]c1ccc(O)cc21 (configuration not stated),·,·,·,i,·,·,·,·
COC(=O)C1=C(c2ccc(F)cc2F)C[C@@H]2CC[C@H]1N2C,·,·,·,i,·,·,·,·
COC(=O)c1c2[n+](cc3cc(OC)c(OC)cc13)CCc1cc(OC)c(OC)cc1-2,·,i,1.7,i,i,i,44*,-49*
C[n+]1c(-c2ccccc2)cc(CCCCc2cc(-c3ccccc3)[n+](C)c(-c3ccccc3)c2)cc1-c1ccccc1,9,i,-0.16,i,6.8*,i,50*,-64*
COc1cc2c(cc1OC)[C@@]13CCN4CC5=CCO[C@H]6CC(=O)N2[C@H]1[C@H]6[C@H]5C[C@H]43,-12,i,-0.86,i,i,i,·,·
COc1ccc(-n2c(SCCN(C)C)nc3ccccc3c2=O)cc1,5,i,-1.2,i,i,i,37*,-42*
CCN1C[C@]2(COC)CC[C@H](OC)[C@@]34C5C[C@H]6C(=O)C5[C@](O)(C[C@H]6OC)[C@@](O)(C(OC)C23)[C@@H]14 (some centres not stated),·,i,-0.05,i,i,i,·,·
O=C(CNC(=O)c1cccc(Cl)c1)Nc1ccc(Br)cc1C(=O)c1ccccc1,-1,i,0.04,i,7.7*,i,20*,i
